Assay outcomes (PubChem BioAssay)
Hits are enriched below; roughly 3.5% of the tested compounds scored in any of these assays.
MITF primary: human MITF inhibition, primary screen; O75030; AlphaScreen MITF homodimerization, bead proximity signal; inhibition, % at 2.6 µM; 650,000 compounds, 0.91% hits; AID 1259374; in the data active = inhibition above about 50%
TEAD-YAP inh: TEAD-YAP interaction inhibition; AID 1259422; HEK-TIYL cells, TEAD-Gal4/YAP UAS-luciferase luminescence; 640,000 compounds, 1.4% hits; inhibition, % at 9.12 µM; in the data active = inhibition above about 32%
GPR151 activ: human GPR151 activation. Q8TDV0. PathHunter beta-arrestin GPR151 cells, luminescence. activation, % at 11.2 µM. 650,000 compounds, 1% hits. AID 1508602; in the data active = activation above about 4.9%
Target sequence (Q8TDV0 whole entry, looked up): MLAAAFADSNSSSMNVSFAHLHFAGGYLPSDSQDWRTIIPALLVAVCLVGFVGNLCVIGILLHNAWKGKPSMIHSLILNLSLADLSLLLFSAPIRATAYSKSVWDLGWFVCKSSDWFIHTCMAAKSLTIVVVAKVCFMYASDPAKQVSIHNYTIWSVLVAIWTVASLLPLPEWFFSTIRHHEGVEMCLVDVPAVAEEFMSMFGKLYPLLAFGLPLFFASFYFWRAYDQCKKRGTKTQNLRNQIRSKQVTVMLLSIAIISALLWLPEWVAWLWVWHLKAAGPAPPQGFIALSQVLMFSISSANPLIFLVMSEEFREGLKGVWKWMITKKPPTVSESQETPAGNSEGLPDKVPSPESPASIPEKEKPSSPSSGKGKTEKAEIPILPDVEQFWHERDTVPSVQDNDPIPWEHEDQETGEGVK
FBW7 activator: activators of human E3 ligase FBW7; Q969H0; AlphaScreen FBW7–phospho-cyclin E peptide binding, activator screen; normalized activity (activation), % at 26.1 µM; 650,000 compounds, 0.13% hits; AID 1259310; in the data active = normalized activity above about 1.9%;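 also: purified mutant Fbw7 with reduced substrate affinity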
Hits are given with their value; i = inactive.

SMILES	MITF primary	TEAD-YAP inh	GPR151 activ	FBW7 activator
CC(=O)c1ccc(OCCCC(=O)NCc2ccco2)cc1	i	i	i	i
O=C(CSc1nc2[nH]ncc2c(=O)n1-c1ccc(Br)cc1)Nc1ccc2c(c1)OCCO2	i	42	i	i
CN(C)c1ccc(NC(=S)c2ccccn2)cc1	i	92.6	i	i
Cc1ccc(NC(=O)c2cn(-c3ccc(F)cc3F)c(=O)c3ccccc23)cc1F	i	i	i	i
CCOc1ccc(N=Cc2sc3ccccc3c2O)cc1	i	88	i	i
Cc1ccc(C2C3=C(Nc4c2c(=O)[nH]c(=O)n4C)c2ccccc2C3=O)cc1 (stereo not drawn)	i	i	i	i
Cc1cc(=O)[nH]c(N/N=C/c2c(O)ccc3ccccc23)n1	62	89	i	i
O=C1CCCN1CCCNc1nc(Nc2cnccn2)nc2c1ncn2-c1ccccc1	i	46	i	i
CCCN(CCC)S(=O)(=O)c1ccc(C)c(C)c1	i	i	i	i
COc1ccc(/C=C/C(=O)Nc2c(C)n(C)n(-c3ccccc3)c2=O)cc1	i	i	i	i
O=c1cc2oc3cc(O)c(O)cc3c(-c3ccc([N+](=O)[O-])cc3)c-2cc1O	97	i	i	i
CCOC(=O)CNC(=O)c1sc2cc(C)ccc2c1Cl	i	i	i	i
O=C(O)CCc1ccc(-c2cnn3c(N4CCC(O)CC4)ccnc23)cc1	i	37.4	i	i
Oc1ccc(CCNc2nc(Nc3ccncc3)nc3c2ncn3-c2ccsc2)cc1	i	56.2	i	i
Cc1cccc2oc(-c3ccc(N)cc3)nc12	i	51	i	i
COc1cc(Br)c(/C=C2\SC(NC(C)=O)=NC2=O)cc1OC	i	i	i	i
CC(=O)c1cccc(-c2cc(Nc3ccc(N4CCOCC4)cc3)nc(N)n2)c1	i	46.5	i	i
O=C(CSc1nnnn1-c1ccc(F)cc1)NCCc1ccccc1	i	i	i	i
O=C(Nc1ccc(Oc2ccccc2)cc1)c1ccc(F)c(S(=O)(=O)NCCc2ccccc2)c1	i	39.9	i	i
CCCOc1ccc(CSc2n[nH]c(C)n2)cc1	i	82	i	i
Cc1ccc(C(=O)Nc2ccc(NC(=O)C(F)(F)F)cc2)cc1	i	56	i	i
CCS(=O)(=O)C1=NN2C(=N)/C(=C\c3ccc(C)o3)C(=O)N=C2S1	i	i	i	i
CCOCCn1c(-n2nc(C)c(C)c2C)nc2c1c(=O)n(Cc1ccccc1)c(=O)n2C	i	i	i	i
O=C(Nc1ccc(Nc2cc(-n3ccnc3)ncn2)cc1)c1ccc(F)cc1F	i	i	i	i
CCOC(=O)C1=C(Cc2ccc(OC)cc2)C(=O)c2ccccc2C1=O	i	46	i	i
SMILES	MITF primary	TEAD-YAP inh	GPR151 activ	FBW7 activator
CCOC(=O)c1c(N)sc(C(=O)NC2CCCCC2)c1C	i	70	i	i
O=C(Nc1cccc(Cl)c1Cl)c1ccccc1[N+](=O)[O-]	i	i	i	i
COc1ccc(NC(=O)c2cc(Br)ccc2Cl)cc1N1CCCC1=O	i	i	i	i
COc1ccc(-c2cc(C(=O)N/N=C\c3ccc(N(C)C)cc3)[nH]n2)cc1	i	44.7	i	i
O=C(c1ccc(-c2nnc(-c3ccccc3)o2)cc1)N1CCCCC1	i	51	i	i
CC(=O)Nc1cccc(NC(=O)CSc2ccc(-c3nc4cc(C)c(C)cc4[nH]3)cn2)c1	i	i	i	i
CC(C)(C)NC(=O)C1C2C=CC(C2)C1c1nc2ccccc2c(=O)[nH]1 (stereo not drawn)	i	i	i	i
N#C/C(=C\c1ccc(OCC(=O)NCC2CCCO2)cc1)C(=O)NCc1ccccc1 (stereo not drawn)	i	i	i	i
CC1=CSC2=NC(=O)/C(=C/c3cc(C)n(-c4ccccc4F)c3C)C(=N)N12	i	52	i	i
O=C(CC12CC3CC(CC(Br)(C3)C1)C2)OCC(=O)c1ccccc1	i	67	i	i
CNC(=O)c1cc(F)ccc1Nc1cc(Nc2ccc3c(c2)CC(=O)N3)ncc1C(F)(F)F	i	i	i	i
Cc1cc(S(=O)(=O)N2CCCc3ccccc32)ccc1-n1cnnn1	i	i	i	2.1
CSc1cccc(C(=O)N2CC(=O)Nc3ccccc32)c1	i	43	i	i
O=C(c1ccccc1)N1C(=O)c2ccccc2C1=O	i	i	i	2.5
O=C(Nc1ccc(S(=O)(=O)NCCc2ccccc2)cc1)c1ccc([N+](=O)[O-])cc1	i	31.9	i	i
COc1cc(Nc2nc(Nc3ccc(-n4ccnc4)cc3)nc3c2ncn3-c2ccccc2)cc(OC)c1OC	i	34	i	i
COc1cc(-c2c3cc(O)c(=O)cc-3oc3cc(O)c(O)cc23)ccc1C	106	i	i	i
COc1ccc(/C=C/C(=O)N2c3ccc(OC)cc3C(C)=CC2(C)C)cc1	i	i	i	i
